Results reported in PubChem BioAssay (EPA / NIEHS).
Records with an inconclusive call do not appear. Activity calls are given as the source filed them. Rule for the calls: active = hit-call score of the fitted dose curve at least 0.9, where 1 is the maximum; inconclusive = response in the unintended direction; inactive = score below 0.9.

Molecular target: Cellular tumor antigen p53 (Homo sapiens) (UniProt P04637)
Experiment: TOX21_p53_BLA_p4_ratio: Tox21 HCT-116 p53 Agonism Beta-lactamase Assay, Ratio, Phase 4 (AID 2283601)
Procedure, shortened: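 Signal is the blue/green (460nm/530nm) ratio of cleaved versus uncleaved CCF4-AM substrate, read after 2 h substrate loading. Cells were HCT116 carrying the p53-responsive beta-lactamase reporter, dosed 16 h at 37C, 5% CO2; CellTiter-Glo measured in parallel.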

Sequence of Cellular tumor antigen p53 (Homo sapiens) (P04637 whole entry, looked up): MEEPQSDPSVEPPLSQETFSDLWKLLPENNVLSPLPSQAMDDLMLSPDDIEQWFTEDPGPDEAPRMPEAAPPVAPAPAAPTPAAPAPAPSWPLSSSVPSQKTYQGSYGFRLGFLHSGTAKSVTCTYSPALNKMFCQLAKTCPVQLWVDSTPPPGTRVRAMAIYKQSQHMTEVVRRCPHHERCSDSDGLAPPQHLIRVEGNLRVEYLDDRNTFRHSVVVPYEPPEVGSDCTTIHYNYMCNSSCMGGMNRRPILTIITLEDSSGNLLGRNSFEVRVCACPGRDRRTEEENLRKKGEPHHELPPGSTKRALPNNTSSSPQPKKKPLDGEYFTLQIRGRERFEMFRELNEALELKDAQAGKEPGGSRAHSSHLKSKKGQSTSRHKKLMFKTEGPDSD

**Q.** `CC(C)(C)C1CCCCC1O` (configuration not stated) was tested. Which outcome did it give?
**A.** Its outcome is “inactive”.

**Q.** Which outcome does the source give for `CC1=CC(=O)c2ccccc2C1=O` here?
**A.** The outcome was “inactive”.

**Q.** Which outcome does the source give for `NS(=O)(=O)O` here?
**A.** Its outcome is “inactive”.

**Q.** How did the outcome turn out when `CCCCCCCCCC=CCC1CC(=O)OC1=O` (configuration not stated) was run?
**A.** The outcome was “inactive”.

**Q.** `CCC(=O)C=Cc1ccc(OC)cc1` was tested. Which outcome did it give?
**A.** The outcome was “inactive”.

**Q.** Which outcome does the source give for `Clc1ccc(Nc2nnc(Cc3ccncc3)c3ccccc23)cc1` here?
**A.** Its outcome is “inactive”.

**Q.** With `CC1=NN(c2ccccc2)C(=O)C1` as the compound, how does the outcome read?
**A.** Its outcome is “inactive”.

**Q.** How did the outcome turn out when `CCC1CO1` (configuration not stated) was run?
**A.** Its outcome is “inactive”.

**Q.** `CC(C)(C)c1ccc(CCC=O)cc1` was tested. Which outcome did it give?
**A.** Its outcome is “inactive”.

**Q.** `CC=O` was tested. Which AC50 did it give?
**A.** Its AC50 is 62.6 µM (active).

**Q.** `O=C(Nc1cccc([N+](=O)[O-])c1)c1cc2ccccc2cc1O` was tested. Which AC50 did it give?
**A.** Its AC50 is 11.6 µM (active).

**Q.** With `CC(O)COc1ccccc1` (configuration not stated) as the compound, how does the outcome read?
**A.** Its outcome is “inactive”.

**Q.** With `C[C@]12CC[C@@H]3c4ccc(O)cc4CC[C@H]3[C@@H]1CC[C@@H]2OC(=O)CCC1CCCC1` as the compound, how does the outcome read?
**A.** Its outcome is “inactive”.

**Q.** Which outcome does the source give for `CCN(CC)CC` here?
**A.** Its outcome is “inactive”.

**Q.** For `CCC(=O)O`, which outcome is on record?
**A.** Its outcome is “inactive”.

**Q.** How did the outcome turn out when `COC(=O)CC(C(C)=O)C(=O)OC` (configuration not stated) was run?
**A.** The outcome was “inactive”.

**Q.** How did the outcome turn out when `Cc1ccc(C(=O)c2ccccc2)cc1` was run?
**A.** Its outcome is “inactive”.
